ChEMBL document CHEMBL1157539, “Thousands of chemical starting points for antimalarial lead identification” (Nature, 2010)

system: Plasmodium falciparum; assay: GSK_TCMDC: Inhibition of Plasmodium falciparum 3D7 in whole red blood cells, using parasite LDH activity as an index of growth. Test compounds present at 2uM; type: functional

| SMILES | Inhibition [%] |
| --- | --- |
| O=C(NCCCN1CCCC1=O)c1cnc(N2CCC(Oc3ccccc3)CC2)c(Cl)c1 | 97 |
| Cc1cccc2nc(-c3cccc(-c4ccc(CN5CCCC5CN)cc4)c3)[nH]c12.O=C(O)C(F)(F)F (stereo not given) | 100 |
| CN(C)CCN(C)Cc1ccc(-c2cccc(NC(=O)c3ccc(Cl)cc3)c2)cc1.O=C(O)C(F)(F)F | 97 |
| CCC(=O)OC(CCN(CC)CC)(c1ccccc1)c1ccccc1 | 98 |
| OC(c1ccc2ccccc2c1)C1CN(CCc2ccccc2)CCC1(O)c1ccccc1 (stereo not given) | 99 |
| O=C(Nc1ccc(F)c(F)c1)c1ccc(CN2CCCN(Cc3cccc(O)c3)CC2)cc1.O=C(O)C(F)(F)F | 92 |
| O=C(Nc1ccc(C(=O)N2CCN(CCN3CCN(c4cccc(C(F)(F)F)c4)CC3)CC2)cc1)c1ccc(C(F)(F)F)cc1 | 95 |
| Oc1ccc2[nH]c(-c3cccc(F)c3)nc2c1CN1CCCC1 | 100 |
| COc1ccc(OC)c(Cc2cnc3nc(N)[nH]c(=O)c3c2C)c1 | 98 |
| CCCC(CNCc1cccc(OCC)c1)CNc1cc(=O)c2ccccc2[nH]1 (stereo not given) | 100 |
| Br.CC1(C)NC(N)=NC(=N)N1OCCSc1ccccc1 | 95 |
| CCCc1cc(N2CCC(c3ccccc3)(N3CCCCC3)CC2)nc(Nc2ccc(OC)cc2)n1 | 81 |
| Cc1cccc2nc(-c3cccc(-c4ccc(NC(=O)Cc5ccc[n+]([O-])c5)cc4)c3)[nH]c12 | 99 |
| CCn1c(-c2nonc2N)nc2c(-c3cccc(NC(=O)Nc4cccc(C(F)(F)F)c4)c3)ncc(OCCCN)c21.O=C(O)C(F)(F)F | 95 |
| CCCCCCCc1c(C)nc2c(OC)cccc2c1O | 89 |
| CCCCc1ccc(NC(=O)Nc2cccc(CCNCc3ccccc3)c2)cc1.O=C(O)C(F)(F)F | 94 |
| N#Cc1cccc(C(=O)Nc2cccc(-c3ccc(CN4CCC(O)CC4)cc3)c2)c1.O=C(O)C(F)(F)F | 86 |
| CCOc1cc(C(=O)NC2CC(C)(C)NC(C)(C)C2)ccc1-c1cc2cc(Cl)c(Cl)cc2[nH]1 | 100 |
| O=C(NC1CCCc2ccccc21)[C@@H]1CCCN1C(=O)c1ccc(O)c(-c2cccc([N+](=O)[O-])c2)c1 (stereo not given in full) | 99 |
| COCCNCc1cccc(-c2ccc3nccc(Nc4cc(O)ccc4C)c3c2)c1 | 100 |

| SMILES | Inhibition [%] |
| --- | --- |
| Cc1cc(CNC(=O)[C@H](CC2CCCCC2)Nc2ccc(C#N)c3ccccc23)c(C(F)(F)F)o1.O=C(O)C(F)(F)F | 87 |
| Cl.N=C(N)Nc1ccc(NC(=O)Nc2ccc(NC(=N)N)cc2)cc1 | 85 |
| Cc1cc(N[C@@H](Cc2ccccc2)C(=O)NCCc2ccccc2)nc(NCCc2ccccc2)n1.O=C(O)C(F)(F)F | 100 |
| CN(C)CCOc1cc(NC(=O)Nc2ccc(-c3ccncc3)c3ccccc23)ccc1I | 97 |
| CC1(C)N=C(N)N=C(N)N1OCCCOc1cc(Cl)c(Cl)cc1Cl.Cl | 95 |
| COc1ccc(Cl)cc1N1CCN(CCCNC(=O)c2ccc(-c3nc4cc(Cl)c(Cl)cc4[nH]3)c(C)c2)CC1 | 100 |
| Cc1ccc(C(O)CNc2ccnc(Nc3cccc(-c4csc(C)n4)c3)n2)cc1 (stereo not given) | 92 |
| CC(C)(CNCc1ccc(C(F)(F)F)cc1)c1nc(-c2ccc(Cl)c(O)c2)c(-c2ccncc2)[nH]1.Cl | 100 |
| CC(C)(C)NCC(O)COc1ccc(Cl)cc1C1=NNC(=O)CC1.Cl (stereo not given) | 96 |
| Cl.Nc1c(C(=O)NCCCCN2CCN(c3nsc4ccccc34)CC2)sc2ccccc12 | 86 |
| CC(C)(C)NC(=O)C(c1ccc(F)cc1)N(C(=O)c1ccc(CN2CCOCC2)o1)c1ccc(C2CCCCC2)cc1 (stereo not given) | 87 |
| CCCCNC(=O)C(C)NC(=O)c1ccc(O)c(-c2ccc(Cl)c(Cl)c2)c1 (stereo not given) | 98 |
| O=C(NCCc1ccccc1)c1cc(-c2cccnc2)cnc1NCC1CC1 | 93 |
| Nc1cccc(CNCc2cccc(-c3cccc(-c4nc5cc(C(F)(F)F)ccc5[nH]4)c3)c2)c1.O=C(O)C(F)(F)F | 100 |
| CCc1cc2c3c(N)nc(N)nc3ccc2n1C(CC)CC | 96 |
| CCc1c(C)nc(-n2nc(C)cc2NC(=O)CCc2ccccc2)[nH]c1=O | 97 |
| O=C1SC(=Cc2ccc(O)c(O)c2)C(=O)N1c1ccccc1 | 91 |
| Cc1cccc2nc(-c3cccc(-c4cccc(NC(=O)NC5CC5c5ccccc5)c4)c3)[nH]c12 (stereo not given) | 98 |
| N#Cc1cccc(C(=O)Nc2cccc(-c3ccc(C(=O)NCCCN4CCOCC4)cc3)c2)c1 | 96 |
| CC(=O)Nc1cccc(C(=O)Nc2cccc(-c3csc(-c4nc5ccccc5[nH]4)c3)c2)c1 | 96 |

system: Plasmodium falciparum; assay: GSK_TCMDC: Inhibition of Plasmodium falciparum Dd2 in whole red blood cells, using parasite LDH activity as an index of growth. Test compounds present at 2uM; type: functional

| SMILES | Inhibition [%] |
| --- | --- |
| O=C(NCCCN1CCCC1=O)c1cnc(N2CCC(Oc3ccccc3)CC2)c(Cl)c1 | 93 |
| Cc1cccc2nc(-c3cccc(-c4ccc(CN5CCCC5CN)cc4)c3)[nH]c12.O=C(O)C(F)(F)F (stereo not given) | 47 |
| CN(C)CCN(C)Cc1ccc(-c2cccc(NC(=O)c3ccc(Cl)cc3)c2)cc1.O=C(O)C(F)(F)F | 71 |
| CCC(=O)OC(CCN(CC)CC)(c1ccccc1)c1ccccc1 | 6 |
| OC(c1ccc2ccccc2c1)C1CN(CCc2ccccc2)CCC1(O)c1ccccc1 (stereo not given) | 96 |
| O=C(Nc1ccc(F)c(F)c1)c1ccc(CN2CCCN(Cc3cccc(O)c3)CC2)cc1.O=C(O)C(F)(F)F | 57 |
| O=C(Nc1ccc(C(=O)N2CCN(CCN3CCN(c4cccc(C(F)(F)F)c4)CC3)CC2)cc1)c1ccc(C(F)(F)F)cc1 | 28 |
| Oc1ccc2[nH]c(-c3cccc(F)c3)nc2c1CN1CCCC1 | 47 |
| COc1ccc(OC)c(Cc2cnc3nc(N)[nH]c(=O)c3c2C)c1 | 4 |
| CCCC(CNCc1cccc(OCC)c1)CNc1cc(=O)c2ccccc2[nH]1 (stereo not given) | 97 |
| Br.CC1(C)NC(N)=NC(=N)N1OCCSc1ccccc1 | 95 |
| CCCc1cc(N2CCC(c3ccccc3)(N3CCCCC3)CC2)nc(Nc2ccc(OC)cc2)n1 | 28 |
| Cc1cccc2nc(-c3cccc(-c4ccc(NC(=O)Cc5ccc[n+]([O-])c5)cc4)c3)[nH]c12 | 87 |
| CCn1c(-c2nonc2N)nc2c(-c3cccc(NC(=O)Nc4cccc(C(F)(F)F)c4)c3)ncc(OCCCN)c21.O=C(O)C(F)(F)F | 70 |
| CCCCCCCc1c(C)nc2c(OC)cccc2c1O | 85 |
| CCCCc1ccc(NC(=O)Nc2cccc(CCNCc3ccccc3)c2)cc1.O=C(O)C(F)(F)F | 13 |
| N#Cc1cccc(C(=O)Nc2cccc(-c3ccc(CN4CCC(O)CC4)cc3)c2)c1.O=C(O)C(F)(F)F | 2 |
| CCOc1cc(C(=O)NC2CC(C)(C)NC(C)(C)C2)ccc1-c1cc2cc(Cl)c(Cl)cc2[nH]1 | 46 |
| O=C(NC1CCCc2ccccc21)[C@@H]1CCCN1C(=O)c1ccc(O)c(-c2cccc([N+](=O)[O-])c2)c1 (stereo not given in full) | 99 |
| COCCNCc1cccc(-c2ccc3nccc(Nc4cc(O)ccc4C)c3c2)c1 | 92 |

| SMILES | Inhibition [%] |
| --- | --- |
| Cc1cc(CNC(=O)[C@H](CC2CCCCC2)Nc2ccc(C#N)c3ccccc23)c(C(F)(F)F)o1.O=C(O)C(F)(F)F | 55 |
| Cl.N=C(N)Nc1ccc(NC(=O)Nc2ccc(NC(=N)N)cc2)cc1 | 74 |
| Cc1cc(N[C@@H](Cc2ccccc2)C(=O)NCCc2ccccc2)nc(NCCc2ccccc2)n1.O=C(O)C(F)(F)F | 57 |
| CN(C)CCOc1cc(NC(=O)Nc2ccc(-c3ccncc3)c3ccccc23)ccc1I | 46 |
| CC1(C)N=C(N)N=C(N)N1OCCCOc1cc(Cl)c(Cl)cc1Cl.Cl | 95 |
| COc1ccc(Cl)cc1N1CCN(CCCNC(=O)c2ccc(-c3nc4cc(Cl)c(Cl)cc4[nH]3)c(C)c2)CC1 | 0 |
| Cc1ccc(C(O)CNc2ccnc(Nc3cccc(-c4csc(C)n4)c3)n2)cc1 (stereo not given) | 31 |
| CC(C)(CNCc1ccc(C(F)(F)F)cc1)c1nc(-c2ccc(Cl)c(O)c2)c(-c2ccncc2)[nH]1.Cl | 98 |
| CC(C)(C)NCC(O)COc1ccc(Cl)cc1C1=NNC(=O)CC1.Cl (stereo not given) | 0 |
| Cl.Nc1c(C(=O)NCCCCN2CCN(c3nsc4ccccc34)CC2)sc2ccccc12 | 0 |
| CC(C)(C)NC(=O)C(c1ccc(F)cc1)N(C(=O)c1ccc(CN2CCOCC2)o1)c1ccc(C2CCCCC2)cc1 (stereo not given) | 68 |
| CCCCNC(=O)C(C)NC(=O)c1ccc(O)c(-c2ccc(Cl)c(Cl)c2)c1 (stereo not given) | 8 |
| O=C(NCCc1ccccc1)c1cc(-c2cccnc2)cnc1NCC1CC1 | 35 |
| Nc1cccc(CNCc2cccc(-c3cccc(-c4nc5cc(C(F)(F)F)ccc5[nH]4)c3)c2)c1.O=C(O)C(F)(F)F | 96 |
| CCc1cc2c3c(N)nc(N)nc3ccc2n1C(CC)CC | 12 |
| CCc1c(C)nc(-n2nc(C)cc2NC(=O)CCc2ccccc2)[nH]c1=O | 97 |
| O=C1SC(=Cc2ccc(O)c(O)c2)C(=O)N1c1ccccc1 | 17 |
| Cc1cccc2nc(-c3cccc(-c4cccc(NC(=O)NC5CC5c5ccccc5)c4)c3)[nH]c12 (stereo not given) | 28 |
| N#Cc1cccc(C(=O)Nc2cccc(-c3ccc(C(=O)NCCCN4CCOCC4)cc3)c2)c1 | 21 |
| CC(=O)Nc1cccc(C(=O)Nc2cccc(-c3csc(-c4nc5ccccc5[nH]4)c3)c2)c1 | 97 |
